MsrA inhibitor: inhibits bovine methionine sulfoxide reductase A; purified bovine MsrA, absorbance read-out; inhibition, % at 15.5 µM; 360,000 tested, 0.75% active; AID 651718; in the data active = inhibition above about 4.5%;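 also: 0% = vehicle wells with enzyme and 100% = reference inhibitor wells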
PKA-R1A act: activates the PKA-R1A holoenzyme complex | 340,000 tested, 0.083% active | activation, % at 11.4 µM | PKA-R1A dissociation, Cy5-IP20 fluorescence polarization; scaled: DMSO 0%, 113 µM cGMP 100% | AID 504707;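 active = percent activation above the mean of all tested compounds plus 3 SD, cut at about 19% in these data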;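 also: higher means more PKAc released from R1A so a rise in polarization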
MsrA act: activates bovine MsrA enzyme; purified bovine MsrA, absorbance read-out; activation, % at 10.6 µM; 360,000 tested, 0.3% active; in the data active = activation above about 7.5%;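 also: 0% = vehicle and 100% = reference activator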
PKA-R2B act: PKA-R2B complex activation. P22694+P31323. PKA-R2B holoenzyme dissociation, Cy5-IP20 fluorescence polarization; R2B truncated from residue 108, S112A mutant; 0% DMSO only, 100% 113 µM cGMP. activation, % at 11.4 µM. 340,000 tested, 0.079% active;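 active = activation above a cutoff set at the mean over all compounds plus 3 SD, cut at about 18% in these data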;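 also: higher means more holoenzyme dissociation and a rise in polarization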
Target sequence (P31323 whole entry, looked up, other chains not shown, the tested form may be a part): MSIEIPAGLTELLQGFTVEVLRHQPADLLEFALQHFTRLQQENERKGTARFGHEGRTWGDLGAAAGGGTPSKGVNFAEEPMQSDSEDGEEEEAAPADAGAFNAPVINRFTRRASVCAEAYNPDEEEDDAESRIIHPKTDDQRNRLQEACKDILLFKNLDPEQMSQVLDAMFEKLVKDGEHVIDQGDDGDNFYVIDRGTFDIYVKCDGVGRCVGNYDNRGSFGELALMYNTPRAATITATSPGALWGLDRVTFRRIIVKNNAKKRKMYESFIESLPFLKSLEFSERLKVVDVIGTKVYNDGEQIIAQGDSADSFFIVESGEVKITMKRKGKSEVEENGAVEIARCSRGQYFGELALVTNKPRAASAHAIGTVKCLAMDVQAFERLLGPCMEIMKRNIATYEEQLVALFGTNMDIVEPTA
Mot1-301 SUMO: blocks SUMOylation pathway, rescuing yeast Mot1-301 growth; AID 2716; 320,000 tested, 1% active; growth rescue, % at 18.8 µM; S. cerevisiae Mot1-301 growth rescue, ATP luminescence, 38.5C; percent above DMSO median, 100 means doubled;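 active = every valid replicate shows activation above 250% relative to neutral control wells; inactive = the rest, any valid replicate at or below 250%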;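 also: OY570 slx delta 5 strain wells were the positive control but not used for scaling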
Yeast Mot1 SUMO: SUMO pathway inhibitors in yeast Mot1-301 growth. shares compounds with Mot1-301 SUMO. S. cerevisiae Mot1-301 galactose growth, ATP luminescence, 24 h; -100 = growth of slx-deleted rescue strain. growth activity, percent, % at 42 µM. 2,300 tested, under 10 active;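 active = Signal drops as the depositor expects, and the fitted half-maximal dose is no more than ten times the top valid tested dose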;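 also: more negative values mean stronger growth rescue toward the control strain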
An asterisk follows results filed as active. Compounds with a hit are over-represented: about 2% of the library has one in this group of screens.

Screening CCC(C)(C)n1nnnc1C(c1cccnc1)N1CCC(Cc2ccccc2)CC1 (stereo unspecified) returned MsrA inhibitor -1, PKA-R1A act -1, MsrA act -1, PKA-R2B act -1, Mot1-301 SUMO 594* and Yeast Mot1 SUMO 1.
Screening CCCCn1c2c(c(=O)n(C)c1=O)C(c1ccc(OC)cc1)N1CCCCCC1=N2 (stereo unspecified) returned MsrA inhibitor 0, PKA-R1A act -8, MsrA act -10, PKA-R2B act -3, Mot1-301 SUMO active and Yeast Mot1 SUMO 0.
For Cn1cc(C(=O)Nc2ccc(F)c(Cl)c2)cn1 the results were MsrA inhibitor 0, PKA-R1A act 2, MsrA act 0, PKA-R2B act -5 and Mot1-301 SUMO 0.
`N#Cc1ccc(CSc2nnc(NC(=O)c3ccc4ncsc4c3)s2)cc1` gave MsrA inhibitor 1, PKA-R1A act -21, MsrA act -8, PKA-R2B act -2 and Mot1-301 SUMO 44.
For Cc1ccc(-c2cc(C(=O)N/N=C/C=C/c3ccccc3)n[nH]2)s1 the results were MsrA inhibitor 4.6*, PKA-R1A act -11, MsrA act -7, PKA-R2B act -5 and Mot1-301 SUMO 25.
Screening O=C(CSc1ncnc2nc[nH]c12)Nc1ccccc1C(F)(F)F returned MsrA inhibitor 2, PKA-R1A act 5, MsrA act -1, PKA-R2B act -11, Mot1-301 SUMO 727* and Yeast Mot1 SUMO 0.
`CCCCCCN1CCN(C2CN(Cc3cn(Cc4ccc(C(F)(F)F)cc4)nn3)S(=O)(=O)C2)CC1` (stereo unspecified) gave MsrA inhibitor 0.
O=C(NCC(c1cccs1)N1CCOCC1)c1ccccc1NS(=O)(=O)c1cc([N+](=O)[O-])ccc1Cl (stereo unspecified) was read as MsrA inhibitor 1, PKA-R1A act 3, MsrA act -3, PKA-R2B act -14, Mot1-301 SUMO 504* and Yeast Mot1 SUMO -1.
`O=C(COC(=O)CSCC(=O)N1CCCCC1)Nc1ccc(Cl)cc1` gave MsrA inhibitor 0, PKA-R1A act -9, MsrA act -3, PKA-R2B act 0 and Mot1-301 SUMO 338*.
For COCc1cc(N2CCN(C(=O)OC(C)(C)C)C[C@H]2C)ccc1N1C[C@@H](C)O[C@@H](C)C1 the results were MsrA inhibitor -1.
`CC(C)(C)CC(=O)Nc1cc(S(=O)(=O)N2CCOCC2)ccc1N1CCCC1` gave MsrA inhibitor 1, PKA-R1A act -17, MsrA act 0, PKA-R2B act -1, Mot1-301 SUMO 508* and Yeast Mot1 SUMO 0.
Screening CCCNC(=O)c1ccccc1NC(=O)c1ccc(CSc2ccccc2)cc1 returned MsrA inhibitor 2, PKA-R1A act -1, MsrA act 2, PKA-R2B act -2 and Mot1-301 SUMO 358*.
Screening CC(C)C[C@@H](CO)N1CCN(Cc2cccnc2)CCC1=O returned MsrA inhibitor 0, PKA-R1A act -4, MsrA act -9, PKA-R2B act -20, Mot1-301 SUMO 621* and Yeast Mot1 SUMO 0.
Screening C=CCn1nnnc1SCC(=O)Nc1ccccc1C(=O)OC returned MsrA inhibitor 1, PKA-R1A act -5, MsrA act -4, PKA-R2B act 5 and Mot1-301 SUMO -19.
O=C1CS/C(=C/C(=O)c2ccccc2)N1 was read as MsrA inhibitor 5, PKA-R1A act -10, MsrA act -6, PKA-R2B act -18 and Mot1-301 SUMO 1.
Screening O=CNCCCc1nc2ccccc2n1CCc1ccccc1 returned MsrA inhibitor 0, PKA-R1A act 8, MsrA act -2, PKA-R2B act -11, Mot1-301 SUMO active and Yeast Mot1 SUMO 0.
